# Source: PubChem BioAssay (NCATS)
# Unmarked numbers belong to inactive results. Results filed as inconclusive are left out. Where a call stands in place of a potency, no number is given. Active and inactive are the calls of the source. Unless noted, calls follow the shape of the dose curve; as a rule, active = well fitted curve in the direction sought with a large enough effect; inconclusive = small, poorly fitted or top-dose-only effect, or another doubt; inactive = no such curve, though single readings can be large; an effect the other way counts as inactive or inconclusive.
# Columns and labels:
# [1] = AP1 Signaling Pathway (AID 357; active = well fitted curve in either direction with a large enough effect, not every such curve was filed as active;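 also: ME-180 reporter cells stimulated with EGF at its EC50 level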); conditions: ME-180 AP-1-bla reporter, EGF-induced, beta-lactamase ratio, 5 h; at 7.69 µM (top of the series) unless noted
# Outline: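 A ratiometric CCF4 readout (405 nm excitation; 460 and 530 nm emission) quantified AP-1-driven beta-lactamase in ME-180 cells after 5 h with compound and EC50 EGF; AC50 values were derived for activators and inhibitors.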
# [2] = target: Cytochrome P450 1A2 (Homo sapiens) (UniProt P05177); test: p450-cyp1a2 (AID 410; calls by dose curve; also: potency is read from the fitted curve at half-maximal effect)
# Outline: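 O-Demethylation of luciferin 6' methyl ether by human CYP1A2 is monitored as luciferase luminescence. Substrate sits at Km (100uM); enzyme is 20nM. Values are scaled to 57 uM furafylline as maximal inhibition.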
# [3] = NFAT Signaling Pathway (AID 444; active = well fitted curve in either direction with a large enough effect, not every such curve was filed as active;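 also: carbachol stimulus at about its EC50 of 1 µM final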); conditions: Jurkat NFAT-bla M1, carbachol, beta-lactamase ratio, 5 h; at 7.69 µM (top of the series) unless noted
# Outline: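 Jurkat cells carrying an NFAT-driven β-lactamase reporter and co-transfected muscarinic M1 receptor were treated with compound plus carbachol (1 uM final, an EC50 level) for 5 h at 37 °C. CCF4 loading followed for 1 h at RT; 460/530 nm ratio gave %activity.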
# [4] = Stat Signaling Pathway (AID 446; active = well fitted curve in either direction with a large enough effect, not every such curve was filed as active;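 also: ME-180 cervical cancer cells given 40 pM IL-6 alongside compound; SIE-controlled beta-lactamase reporter measured as 460/530 nm FRET emission ratio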); conditions: ME-180 (cervical carcinoma) SIE beta-lactamase reporter, IL-6 stimulated, 5 h; at 7.69 µM (top of the series) unless noted
# Outline: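 FRET read-out (405 nm excitation, 460/530 nm emission) of a beta-lactamase reporter under a STAT-inducible element in ME-180 cervical carcinoma cells. Cells with compound receive 40 pM IL-6 for 5 h. Values are normalised to AC90 stimulation and AC90 JAK-inhibitor controls.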
# [5] = target: Glucocorticoid receptor (Homo sapiens) (UniProt P04150); test: GR-GFP Redistribution (AID 450;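 active = compounds whose dose series gives a full or clear partial fitted curve of increased nuclear translocation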; also: potency is read from the fitted curve at half-maximal effect); conditions: U2OS GR-GFP nuclear translocation, laser cytometry, 2 h
# [6] = target: Glucocorticoid receptor (Homo sapiens) (UniProt P04150); test: GR-EFC Redistribution (AID 451; calls by dose curve; also: potency is read from the fitted curve at half-maximal effect); conditions: CHO-K1 GR-EFC translocation, beta-gal luminescence, 2 h
# Outline: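 CHO-K1 cells stably expressing nuclear-localized β-gal enzyme acceptor and GR fused C-terminally to the enzyme donor fragment; ligand-driven nuclear translocation restores β-gal by complementation. Compounds titrated up to 46 uM final, 2 h at 37 °C; luminescence read.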
# [7] = target: Mitogen-activated protein kinase 10 (Mus musculus) (UniProt Q61831); test: JNK3 AlphaScreen Assay (AID 530; active = well fitted curve in either direction with a large enough effect, not every such curve was filed as active;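 also: kinase came from lysate of stimulated human HepG2 cells; signal reports phosphorylation of biotinylated GST-cJun 1-79 at Ser73 with 10 µM ATP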)
# Outline: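 Phosphorylation of biotinylated GST-cJun(1-79) at Ser73 is measured by AlphaScreen proximity luminescence. Enzyme is JNK3 in HepG2 lysates activated with interleukin-1beta and tumor necrosis factor alpha; ATP is 10 uM final.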
# [8] = target: 3',5'-cyclic-AMP phosphodiesterase 4B (Homo sapiens) (UniProt Q07343); test: qHTS Assay for Inhibitors of PDE-IV (AID 607; active = well fitted activation curve with a large enough effect in the main read-out, with a control signal flat, not every such curve was filed as active)
# Outline: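 Cell-based read-out of cAMP via a modified cyclic nucleotide-gated channel and membrane potential dye (535/590 nm) in HEK293 cells expressing PDE4 endogenously. Compounds tested up to 22.9 uM final; 100 uM RO 20-1724 reference.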
# [9] = target: Cytochrome P450 2D6 (Homo sapiens) (UniProt P10635); test: qHTS Assay for Inhibitors and Substrates of Cytochrome P450 2D6 (AID 891); also: potency is read from the fitted curve at half-maximal effect; nearly all actives have a fitted effect of over 60% in size
# Outline: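 Luminescent read-out of luciferin formed by 5 nM human CYP2D6 demethylating 30 uM Luciferin-ME EGE (Km level) over 60 min at room temperature after NADPH regeneration addition. Data normalized to full inhibition by 1.43 uM quinidine.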
# [10] = qHTS Assay for Identification of Small Molecule Antagonists for NFkB Signaling Pathway (AID 895; active = well fitted inhibition curve with a large enough effect in the signal ratio, with a control signal flat, not every such curve was filed as active; the % refers to the signal ratio)
# Outline: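 NFkB-bla ME-180 cervical carcinoma cells with beta-lactamase reporter under NFkB response element; compounds added, then TNF alpha at 10 pM final (EC50), 5 h at 37 C. LiveBLAzer substrate 2 h, room temperature; emission 460/530 nm at 405 nm excitation.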
# [11] = qHTS Assay for Identification of Small Molecule Agonists for Thrombopoietin (TPO) Signaling Pathway (AID 917)
# Outline: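 Luciferase reporter (Glycoprotein IIb promoter) in IL-3-deprived Ba/F3 cells carrying human TPO receptor; compounds co-added with 26 pM TPO, incubated 24 h, 37 C. Steadylite luminescence measured after 10 min.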
# [12] = target: Muscarinic acetylcholine receptor M1 (Rattus norvegicus) (UniProt P08482); test: qHTS Assay for Antagonists of Acetylcholine Muscarinic M1 Receptor: Measurement of IP-One Response (AID 944); also: nearly all actives have a fitted effect of over 75% in size
# Outline: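 Antagonist mode with rat M1 receptor transfected into CHO cells. Compound is added first for 10 min, carbachol at its EC80 follows for 30 min, and lysis reagents then allow TR-FRET detection of accumulated IP1.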
# [13] = target: Pyruvate kinase (Leishmania mexicana) (UniProt Q27686); test: qHTS Validation Assay for Inhibitors of Leishmania Mexicana Pyruvate Kinase (AID 945)
# Outline: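 Eight-point qHTS titrations in triplicate, data normalized to DMSO neutral control. Reaction: 0.2 nM LmPYK E451W mutant, 0.5 mM PEP, 0.1 mM ADP, 7 mM MgCl2, pH 7.2, one hour at room temperature; luminescent ATP detection.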
# [14] = target: Pyruvate kinase PKM (Homo sapiens) (UniProt P14618); test: qHTS Assay for Activators of Human Muscle Pyruvate Kinase (AID 954; active = well fitted curve in the direction sought with a large enough effect, not every such curve was filed as active)
# Outline: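 ATP production by PKM2 detected via luciferase luminescence after 1 h room-temperature reaction (0.1 nM enzyme, PEP at Km 0.5 mM, ADP 0.1 mM, pH 7.2 imidazole buffer). Inhibition scaled to no-enzyme control; activation referenced to 0.3 nM enzyme wells.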
# [15] = target: Alpha-galactosidase (Coffea arabica) (UniProt Q42656); test: Counterscreen for Glucocerebrosidase Inhibitors: qHTS Assay for Coffee Bean alpha-Galactosidase at pH 4.5 (AID 957)
# Outline: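 Enzyme is added first (2 nM final), then compounds titrated from 0.7 nM to 77 uM, then 80 uM 4-methylumbelliferyl alpha-D-galactopyranoside; after 20 min at room temperature a pH 10 NaOH/glycine stop precedes fluorescence reading at 365/440 nm.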
# [16] = target: Alpha-galactosidase A (Homo sapiens) (UniProt P06280); test: Counterscreen for Glucocerebrosidase Inhibitors: qHTS Assay for Human alpha-Galactosidase at pH 4.5 (AID 992)
# Outline: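 Fluorogenic 1536-well qHTS at pH 4.5 (citrate, Tween-20): 2 nM enzyme, 80 uM 4-MU-alpha-galactoside, 20 min room temperature, NaOH/glycine stop. Titration 0.7 nM to 77 uM, data normalized to no-enzyme and full-activity controls, Hill-fitted AC50.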
# [17] = target: alpha-glucosidase (Oryza sativa, rice) (UniProt Q653V4); test: Counterscreen for Glucocerebrosidase Inhibitors: qHTS Assay for Rice alpha-Glucosidase at pH 5.0 (AID 997)
# Outline: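 Endpoint fluorogenic assay at pH 5.0: compounds (0.7 nM to 77 uM) titrated against 4 nM rice enzyme and 400 uM 4-MU-alpha-glucoside for 20 min at room temperature; NaOH/glycine stop, read ex 365/em 440 nm, Hill-fitted AC50.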
# [18] = target: Alpha-galactosidase (Coffea arabica) (UniProt Q42656); test: Counterscreen for Glucocerebrosidase Inhibitors: qHTS Assay for Coffee Bean alpha-Galactosidase at pH 5.9 (AID 998)
# Outline: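 In 50 mM citric acid pH 5.9 with 0.005% Tween-20, coffee bean enzyme hydrolyses 80 uM 4-MU alpha-D-galactopyranoside over 20 min at RT. Activity is normalized to controls; AC50 comes from Hill-modelled concentration-response data.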
# [19] = target: Guanine nucleotide-binding protein G(i) subunit alpha-1 (Homo sapiens) (UniProt P63096); test: qHTS Assay for Inhibitors of RGS12 GoLoco Motif Activity (Green Fluorophore) (AID 879);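 also: negative values mean loss of peptide binding seen as reduced polarization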
# Outline: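 A drop in FITC polarization marked displacement of the FITC-tagged RGS12 GoLoco peptide (10 nM) from Gαi1 (50 nM). Compounds were incubated 10 min at room temperature in Tris pH 7.5 buffer containing 150 mM NaCl, 0.1 mM GDP and 0.05% NP40; unlabeled peptide titration served as control.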
# [20] = target: Muscarinic acetylcholine receptor M1 (Rattus norvegicus) (UniProt P08482); test: qHTS Assay for Antagonists of Acetylcholine Muscarinic M1 Receptor: Kinetic Measurement of Intracellular Calcium Response (AID 943);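 also: Fluo-4 calcium signal as peak divided by basal fluorescence over 4 min; nearly all actives have a fitted effect of over 75% in size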
# Outline: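 Antagonism is measured as inhibition of the carbachol-evoked calcium rise in CHO cells transfected with rat M1. Cells are dye-loaded, exposed to compound for 10 min, then stimulated with 100 nM carbachol (EC80).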
# [21] = target: Cytochrome P450 2C19 (Homo sapiens) (UniProt P33261); test: qHTS Assay for Inhibitors and Substrates of Cytochrome P450 2C19 (AID 899); also: nearly all actives have a fitted effect of over 60% in size
# Outline: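 In 50mM KPO4, the reaction held 5nM enzyme and KM-level (10uM) Luciferin-H EGE; it ran 60 min at 37C after NADPH regeneration and a 10 min compound preincubation. Luminescence values were scaled to 57uM ketoconazole as complete inhibition.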
# Sequence of Muscarinic acetylcholine receptor M1 (Rattus norvegicus) (P08482 whole entry, looked up): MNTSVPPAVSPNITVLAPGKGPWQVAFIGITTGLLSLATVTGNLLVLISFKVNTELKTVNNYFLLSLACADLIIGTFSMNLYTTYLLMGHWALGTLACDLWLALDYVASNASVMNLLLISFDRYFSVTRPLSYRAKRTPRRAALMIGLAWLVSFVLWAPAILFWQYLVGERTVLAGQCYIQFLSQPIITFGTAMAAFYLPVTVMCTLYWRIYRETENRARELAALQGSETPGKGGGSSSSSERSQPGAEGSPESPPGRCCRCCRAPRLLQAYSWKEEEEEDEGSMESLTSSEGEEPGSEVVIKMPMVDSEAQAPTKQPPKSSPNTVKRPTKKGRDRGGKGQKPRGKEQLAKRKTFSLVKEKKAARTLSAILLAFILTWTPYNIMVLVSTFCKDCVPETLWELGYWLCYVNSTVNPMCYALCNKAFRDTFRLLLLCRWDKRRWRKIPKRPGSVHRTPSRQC
# Sequence of 3',5'-cyclic-AMP phosphodiesterase 4B (Homo sapiens) (Q07343 whole entry, looked up): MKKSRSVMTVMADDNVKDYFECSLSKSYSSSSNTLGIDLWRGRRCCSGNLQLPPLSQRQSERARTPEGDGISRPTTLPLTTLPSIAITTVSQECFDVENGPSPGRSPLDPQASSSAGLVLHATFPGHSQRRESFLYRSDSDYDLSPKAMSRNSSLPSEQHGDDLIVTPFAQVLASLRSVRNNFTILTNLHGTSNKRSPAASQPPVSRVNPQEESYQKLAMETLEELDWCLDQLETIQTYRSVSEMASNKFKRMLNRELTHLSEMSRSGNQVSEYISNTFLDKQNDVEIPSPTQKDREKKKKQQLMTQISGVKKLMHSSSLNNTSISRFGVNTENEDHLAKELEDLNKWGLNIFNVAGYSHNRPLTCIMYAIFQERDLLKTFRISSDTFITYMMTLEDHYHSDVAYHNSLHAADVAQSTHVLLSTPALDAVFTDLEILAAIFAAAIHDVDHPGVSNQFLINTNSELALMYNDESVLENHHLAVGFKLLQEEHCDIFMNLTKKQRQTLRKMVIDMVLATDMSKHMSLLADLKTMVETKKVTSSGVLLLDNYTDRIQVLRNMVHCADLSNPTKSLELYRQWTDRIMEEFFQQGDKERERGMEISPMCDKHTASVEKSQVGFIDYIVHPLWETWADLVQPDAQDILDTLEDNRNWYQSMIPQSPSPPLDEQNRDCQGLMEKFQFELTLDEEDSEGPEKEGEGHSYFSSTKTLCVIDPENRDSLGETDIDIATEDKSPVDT
# Sequence of Alpha-galactosidase A (Homo sapiens) (P06280 whole entry, looked up): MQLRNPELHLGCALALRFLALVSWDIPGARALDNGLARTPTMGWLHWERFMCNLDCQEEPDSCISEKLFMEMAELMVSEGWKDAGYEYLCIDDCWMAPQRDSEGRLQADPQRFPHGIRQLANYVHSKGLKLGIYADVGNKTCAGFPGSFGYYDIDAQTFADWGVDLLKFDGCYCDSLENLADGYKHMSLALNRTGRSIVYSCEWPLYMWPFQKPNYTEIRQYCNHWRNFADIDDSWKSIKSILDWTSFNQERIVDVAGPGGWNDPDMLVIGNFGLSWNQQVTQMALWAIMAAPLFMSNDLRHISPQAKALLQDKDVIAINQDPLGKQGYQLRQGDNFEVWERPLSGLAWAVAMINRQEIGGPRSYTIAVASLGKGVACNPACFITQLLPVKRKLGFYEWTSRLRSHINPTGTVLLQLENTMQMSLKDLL
# Sequence of Alpha-galactosidase (Coffea arabica) (Q42656 whole entry, looked up): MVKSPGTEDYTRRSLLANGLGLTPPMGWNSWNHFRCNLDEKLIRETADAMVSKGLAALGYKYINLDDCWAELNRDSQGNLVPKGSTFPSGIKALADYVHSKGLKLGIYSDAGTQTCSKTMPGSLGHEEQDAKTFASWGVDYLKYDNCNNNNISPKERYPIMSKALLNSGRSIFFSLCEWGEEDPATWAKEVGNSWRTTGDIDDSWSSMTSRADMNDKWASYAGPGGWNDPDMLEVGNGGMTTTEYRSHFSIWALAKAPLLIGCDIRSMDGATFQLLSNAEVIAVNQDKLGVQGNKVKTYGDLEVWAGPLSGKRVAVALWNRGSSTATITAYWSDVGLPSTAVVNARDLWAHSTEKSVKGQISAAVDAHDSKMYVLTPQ
# Sequence of Cytochrome P450 1A2 (Homo sapiens) (P05177 whole entry, looked up): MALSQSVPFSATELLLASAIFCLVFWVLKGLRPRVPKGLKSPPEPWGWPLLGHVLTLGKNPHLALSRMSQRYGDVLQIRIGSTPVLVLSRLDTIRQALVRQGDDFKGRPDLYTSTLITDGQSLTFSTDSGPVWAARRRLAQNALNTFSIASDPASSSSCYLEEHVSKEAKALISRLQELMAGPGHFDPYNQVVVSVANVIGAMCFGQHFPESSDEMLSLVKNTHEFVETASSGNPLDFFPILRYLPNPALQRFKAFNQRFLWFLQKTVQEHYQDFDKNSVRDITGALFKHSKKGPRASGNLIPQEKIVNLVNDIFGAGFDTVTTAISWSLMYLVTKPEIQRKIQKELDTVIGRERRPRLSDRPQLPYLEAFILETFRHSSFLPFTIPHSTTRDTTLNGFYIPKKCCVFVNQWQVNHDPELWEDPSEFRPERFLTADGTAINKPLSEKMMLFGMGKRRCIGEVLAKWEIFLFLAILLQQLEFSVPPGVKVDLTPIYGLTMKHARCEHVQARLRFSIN
# Sequence of Glucocorticoid receptor (Homo sapiens) (P04150 whole entry, looked up, the tested form may be a part): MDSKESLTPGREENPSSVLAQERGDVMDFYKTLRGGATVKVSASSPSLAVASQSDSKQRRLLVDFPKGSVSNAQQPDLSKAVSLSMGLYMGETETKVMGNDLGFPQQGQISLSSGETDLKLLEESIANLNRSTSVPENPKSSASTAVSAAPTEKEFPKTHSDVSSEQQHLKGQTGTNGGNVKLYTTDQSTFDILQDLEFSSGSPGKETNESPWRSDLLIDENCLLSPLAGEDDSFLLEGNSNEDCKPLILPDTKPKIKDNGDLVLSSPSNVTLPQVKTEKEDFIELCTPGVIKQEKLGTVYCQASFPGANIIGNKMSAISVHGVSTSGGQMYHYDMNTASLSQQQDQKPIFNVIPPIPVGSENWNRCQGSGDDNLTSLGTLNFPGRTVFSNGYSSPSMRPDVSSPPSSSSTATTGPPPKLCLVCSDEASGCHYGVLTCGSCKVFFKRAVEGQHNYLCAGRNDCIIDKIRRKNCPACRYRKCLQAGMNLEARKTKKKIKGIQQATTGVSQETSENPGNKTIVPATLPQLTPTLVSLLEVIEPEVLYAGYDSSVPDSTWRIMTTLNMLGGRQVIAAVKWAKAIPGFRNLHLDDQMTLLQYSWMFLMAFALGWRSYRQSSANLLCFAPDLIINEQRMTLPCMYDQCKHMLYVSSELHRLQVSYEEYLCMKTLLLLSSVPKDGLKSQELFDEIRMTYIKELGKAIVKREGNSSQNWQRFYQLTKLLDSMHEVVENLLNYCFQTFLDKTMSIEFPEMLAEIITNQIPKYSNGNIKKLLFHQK
# Sequence of Guanine nucleotide-binding protein G(i) subunit alpha-1 (Homo sapiens) (P63096 whole entry, looked up): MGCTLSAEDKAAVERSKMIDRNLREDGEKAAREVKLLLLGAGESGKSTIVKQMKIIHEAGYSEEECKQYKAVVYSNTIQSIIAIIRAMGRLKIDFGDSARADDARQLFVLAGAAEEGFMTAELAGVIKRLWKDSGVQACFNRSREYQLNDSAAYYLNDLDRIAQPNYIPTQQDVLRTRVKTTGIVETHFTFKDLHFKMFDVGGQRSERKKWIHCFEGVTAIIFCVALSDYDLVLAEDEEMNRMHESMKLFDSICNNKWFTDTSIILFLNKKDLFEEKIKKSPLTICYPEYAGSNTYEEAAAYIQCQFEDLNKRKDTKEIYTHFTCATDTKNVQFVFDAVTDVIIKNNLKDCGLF
# Sequence of Pyruvate kinase (Leishmania mexicana) (Q27686 2-499 E452W): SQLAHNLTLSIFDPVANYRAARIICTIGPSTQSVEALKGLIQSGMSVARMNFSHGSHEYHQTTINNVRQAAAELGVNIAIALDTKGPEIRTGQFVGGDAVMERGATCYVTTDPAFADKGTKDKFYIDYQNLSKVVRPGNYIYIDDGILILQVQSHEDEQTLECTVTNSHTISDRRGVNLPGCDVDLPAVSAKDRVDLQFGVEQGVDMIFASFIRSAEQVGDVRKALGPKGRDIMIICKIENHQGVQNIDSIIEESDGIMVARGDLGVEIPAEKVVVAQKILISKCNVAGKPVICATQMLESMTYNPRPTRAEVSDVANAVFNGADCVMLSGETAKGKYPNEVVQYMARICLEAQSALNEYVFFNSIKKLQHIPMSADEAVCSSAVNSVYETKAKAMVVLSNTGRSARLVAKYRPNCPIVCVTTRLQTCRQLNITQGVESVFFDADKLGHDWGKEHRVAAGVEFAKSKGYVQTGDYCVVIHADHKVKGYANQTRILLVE
# Sequence of Pyruvate kinase PKM (Homo sapiens) (P14618 whole entry, looked up): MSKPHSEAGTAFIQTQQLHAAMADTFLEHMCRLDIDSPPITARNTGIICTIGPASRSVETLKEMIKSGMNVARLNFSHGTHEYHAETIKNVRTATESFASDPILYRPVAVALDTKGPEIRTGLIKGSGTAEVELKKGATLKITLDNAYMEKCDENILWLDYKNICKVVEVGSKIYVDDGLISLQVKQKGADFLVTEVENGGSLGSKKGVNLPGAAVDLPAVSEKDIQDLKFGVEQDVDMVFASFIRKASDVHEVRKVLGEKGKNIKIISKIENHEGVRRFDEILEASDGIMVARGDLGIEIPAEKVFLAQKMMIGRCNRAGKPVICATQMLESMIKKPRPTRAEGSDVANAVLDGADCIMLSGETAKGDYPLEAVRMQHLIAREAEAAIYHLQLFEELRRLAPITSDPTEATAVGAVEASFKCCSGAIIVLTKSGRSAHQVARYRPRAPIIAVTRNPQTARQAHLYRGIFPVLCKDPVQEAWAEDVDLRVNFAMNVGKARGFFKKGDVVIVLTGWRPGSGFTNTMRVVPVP
smiles,measurement,setting,value
CN1C[C@@H](CS(=O)(=O)N(C)C)C[C@H]2c3cccc4c3c(cn4C)C[C@@H]21,"activity change, negative = inhibition",[1],2.96% [at 38 µM]
same,Potency,[2],25.1 µM (active)
same,"activity change, negative = inhibition",[3],4.13% [at 38 µM]
same,"activity, negative = inhibition",[4],-10.8% [at 38 µM]
same,Potency,[5],> 46 µM
same,Potency,[6],> 46 µM
same,Potency,[7],inactive
same,outcome,[8],inactive
same,Potency,[9],3.98 µM (active)
same,Potency,[10],inactive
same,outcome,[11],inactive
same,Potency,[12],inactive
same,outcome,[13],inactive
same,outcome,[14],inactive
same,outcome,[15],inactive
same,outcome,[16],inactive
same,outcome,[17],inactive
same,outcome,[18],inactive
CC(C)C[C@H](NP(=O)(O)O[C@@H]1O[C@@H](C)[C@@H](O)[C@@H](O)[C@H]1O)C(=O)N[C@@H](Cc1c[nH]c2ccccc12)C(=O)O,"activity change, negative = inhibition",[1],5.95% [at 38 µM]
same,"activity change, negative = inhibition",[3],9.26% [at 38 µM]
same,"activity, negative = inhibition",[4],14.9% [at 38 µM]
same,Potency,[5],> 46 µM
same,Potency,[6],> 46 µM
same,Potency,[7],inactive
same,outcome,[8],inactive
same,outcome,[19],inactive
same,Potency,[10],inactive
same,outcome,[11],inactive
same,Potency,[20],inactive
same,Potency,[12],inactive
same,outcome,[13],inactive
same,outcome,[14],inactive
same,outcome,[15],inactive
same,outcome,[16],inactive
same,outcome,[17],inactive
same,outcome,[18],inactive
CCNC(=O)[C@@H]1O[C@@H](n2cnc3c(N)ncnc32)[C@@H](O)[C@H]1O,"activity change, negative = inhibition",[1],-6.61% [at 38 µM]
same,Potency,[2],inactive
same,"activity change, negative = inhibition",[3],-9.11% [at 38 µM]
same,"activity, negative = inhibition",[4],24.4% [at 38 µM]
same,Potency,[5],> 46 µM
same,Potency,[6],> 46 µM
same,Potency,[7],inactive
same,outcome,[19],inactive
same,Potency,[10],inactive
same,Potency,[21],inactive
same,outcome,[11],inactive
same,Potency,[20],inactive
same,Potency,[12],inactive
same,outcome,[13],inactive
same,outcome,[14],inactive
same,outcome,[15],inactive
same,outcome,[16],inactive
same,outcome,[17],inactive
same,outcome,[18],inactive
O=C(O)[C@H]1[C@H](C(=O)O)[C@H]2CC[C@@H]1O2,"activity change, negative = inhibition",[1],-9.16% [at 38 µM]
same,Potency,[2],inactive
same,"activity change, negative = inhibition",[3],-8.52% [at 38 µM]
same,"activity, negative = inhibition",[4],-14.7% [at 38 µM]
same,Potency,[5],> 46 µM
same,Potency,[7],inactive
same,outcome,[8],inactive
same,outcome,[19],inactive
same,Potency,[20],inactive
same,Potency,[12],inactive
same,outcome,[13],inactive
same,outcome,[14],inactive
same,outcome,[15],inactive
same,outcome,[16],inactive
same,outcome,[17],inactive
same,outcome,[18],inactive
